# Measured values from PubChem BioAssay (NCI).
# Values joined by “and” are separate entries in the source; they are usually repeats but may differ in a detail not shown here. Equal entries are not always repeated. This is part of a sample that, as a whole, favours compounds with a hit. Of some 83,000 tested, about 20% had one in any assay.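 How to read the values: 0–100, growth inhibition (40 = 60% inhibited); 0, no net growth; -100 to 0, cell death (-40 = 40% of starting cells died; -100 = all dead).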 Active and inactive are the calls of the source. Rule for the calls: active = growth percent below 10; inactive = the rest.
# Test system: MDA-MB-468 breast
# Assay: NCI-60 one-dose screen, 48 h (100 = growth as untreated, 0 = no growth, -100 = all killed)
# Conditions: 10 µM unless noted
row,Structure (SMILES),growth
1,COc1ccc(/C=C/C(=O)c2cc3c(N)c(C(=O)Nc4ccc(OC)cc4)sc3nc2C)cc1,11.6% (inactive)
2,Cc1[nH]nc2ncc(C#Cc3cncc(C(=O)Nc4ccc(CN5CCN(C)CC5)c(C(F)(F)F)c4)c3)cc12,26.1% (inactive)
3,Nc1ccc(-c2cc3c(Nc4ccc(OCc5cccc(F)c5)c(Cl)c4)ncnc3s2)cc1,14.2% (inactive)
4,O=c1[nH]c(=O)n(Cc2ccc(F)cc2)cc1F,102% [50 µM] (inactive)
5,O=C1CCC(=O)N1CC1CC2CCC1C2 (stereo not given),104% (inactive) and 90.6% (inactive)
6,N#CC1=C(c2ccc(Cl)cc2)Nc2c(c(-c3ccc(Cl)cc3)nn2-c2ccccc2)C12C(=O)Nc1ccc(Cl)cc12 (stereo not given),52.9% (inactive)
7,CN1CCN(c2ccc(Nc3nc(NCCCNS(=O)(=O)c4ccccc4)c4sccc4n3)cc2)CC1,30.3% (inactive)
8,CC/C(Cc1ccccc1)=C(\c1ccc(OCCN2CCCC2)cc1)c1ccc(OC(C)=O)cc1,62.8% (inactive)
9,CN1CCN(CCNC(=O)c2cccc(CN3c4cccc5c4C(=Cc4cccnc43)N(C)C5=O)c2)CC1,24.4% (inactive)
10,C[N+](C)(C)CCOC(OCC[N+](C)(C)C)(c1ccccc1)c1ccccc1,128% (inactive)
11,CC(C)c1ncc([N+](=O)[O-])n1C,104% (inactive)
12,COc1ccc2c(c1)oc1c(C)c3c(c(C)c12)C(=O)N(CCN1CCOCC1)C3=O,106% (inactive)
13,O=c1oc2ccc(F)cc2c(=O)n1-c1ccc(F)cc1F,-4.2% (active)
14,CN1CCN(c2ccc(Nc3nc(NCCCNS(=O)(=O)c4cccc(F)c4)c4sccc4n3)cc2)CC1,-5.96% (active)
15,Clc1ccc(/C=C/c2ccc3ccccc3n2)cc1,-11.4% (active) and 73.5% (inactive) and 80.5% (inactive)
16,CNCCN(C)c1ccc(Nc2cc(NC3CC3)n3ncc(C#N)c3n2)cc1NC(C)=O,-54.5% (active)
17,COc1cc(C2=NN(C(C)=O)C(c3ccc(OC(C)=O)cc3OC(C)=O)O2)c(OC(C)=O)c2ccccc12 (stereo not given),-9.39% (active)
18,CC1CCNC(C)C1 (stereo not given),99.2% (inactive)
19,NS(=O)(=O)Oc1ccc(-c2sc3cc(O)ccc3c2C(=O)c2ccc(OCCN3CCCCC3)cc2)cc1,95.1% (inactive)
20,CC(C)(C)n1cc(-c2ccnc(NCCCNS(=O)(=O)c3cccc(F)c3)c2)c(-c2cccc(O)c2)n1,25.9% (inactive)

row,Structure (SMILES),growth
1,CCCCCc1c(C)[nH]c(/C=C2\N=C(c3ccc[nH]3)C=C2OCc2ccccc2)c1C,-51.6% [100 µM] (active)
2,COc1cc2c(cc1-c1c(C)noc1C)ncc1nc(C3CCC(F)(F)CC3)n([C@H](C)COC(F)F)c12,33.6% (inactive)
3,COc1ccc(Cn2cc3c(c2-c2ccccc2)CCCc2cnoc2-3)cc1[N+](=O)[O-],40.4% (inactive)
4,CC(N)C(Cc1ccccc1)c1ccc(Cl)cc1 (stereo not given),83.1% (inactive)
5,CN1CCN(CCOc2cc(OC3CCOCC3)c3c(Nc4c(Cl)ccc5c4OCO5)ncnc3c2)CC1,25.8% (inactive)
6,CC(=O)Nc1nc(C)c(C(=O)N/N=C/N2CCCCC2)s1,101% (inactive)
7,C=C1CC[C@@H]2[C@](C)(COC(C)=O)[C@H](OC(C)=O)CC[C@@]2(C)[C@@H]1CC(Sc1ccccc1)C1=CCOC1=O (stereo not given in full),-61.1% (active)
8,COC(=O)/C(CCC=C(C)C)=C1\[C@@H](OC(C)=O)C[C@@]2(C)[C@H]1C[C@@H](O)[C@H]1[C@@]3(C)CC[C@H](NCc4ccccc4)[C@@H](C)[C@@H]3CC[C@@]12C,76.8% (inactive)
9,Nc1c(C(=O)Nc2cccc3ccccc23)sc2nc3c(cc12)COCC3,38.6% (inactive)
10,COc1ccc(/C=C2\C(=O)N(C(=O)c3csc(NC(C)=O)n3)N=C2C)cc1,112% (inactive)
11,C=C1C(=O)C2CCN1CC2,101% (inactive)
12,COc1ccc(/C=C/C(=O)c2cccc(NS(C)(=O)=O)c2)cc1,47% (inactive)
13,COc1cc2nccc(Oc3ccc(NC(=O)C4(C(=O)Nc5ccc(F)cc5)CC4)cc3)c2cc1OC,33.6% (inactive)
14,COc1ccc(C(O)c2cc3c(N)c(C(=O)Nc4cccc5ccccc45)sc3nc2C)cc1 (stereo not given),23.7% (inactive)
15,COc1ccc(CCO)cc1,101% (inactive)
16,COc1ccc2c(c1)[nH]c(=O)c1c3cc(OC)c(OC)cc3cn21,11.4% (inactive)
17,CC(C)OC(=O)OCOP(=O)(OCOC(=O)OC(C)C)C1CCCN(O)C1=O (stereo not given),36.3% (inactive)
18,Nc1nc(Nc2ccc(F)cc2)nn1C(=O)c1cc(Cl)ccc1Cl,60.6% (inactive)
19,O=C(CC(CC(=O)c1ccccc1)c1ccccn1)c1ccccc1,102% (inactive)
20,Oc1c(C(Nc2ccccc2Br)c2ccccc2)ccc2cccnc12 (stereo not given),-4% (active)
